These results are taken from PubChem BioAssay (NCATS).

The nature of assay [1]: Cell Viability - H-4-II-E (AID 543).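 Note: cells exposed to compound for 40 hours; % is set by controls: 0 for no effect and ±100 for the full control effect; nearly all actives have a fitted effect of over 35% in size.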 The method, boiled down: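 CellTiter-Glo luminescence (intracellular ATP) measured after 40 h compound exposure at 37 °C in H-4-II-E rat hepatoma cells seeded at 1500/well. Values are AC50s fitted with the standard Hill equation.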
A short description of assay [2]: Cell Viability - SH-SY5Y (AID 544).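 Note: cells exposed to compound for 40 hours; 0% = DMSO alone and -100% = 100 µM tamoxifen; nearly all actives have a fitted effect of over 55% in size.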 The note with it: SH-SY5Y neuroblastoma cell viability; viability change, negative = cytotoxic: at 92.2 µM (top of the series). The method, boiled down:
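Cytotoxicity measured via ATP-dependent luciferase luminescence (CellTiter-Glo) following 40 h, 37 °C exposure of 1500 SH-SY5Y cells per well. Concentration-response data were fitted with the standard Hill equation to give AC50.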

A short description of assay [3]: Cellular Toxicity (caspase-3) SK-N-SH (AID 661).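 Note: 0% = DMSO basal and 100% = 10 µM staurosporine.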 The essentials:
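Caspase 3/7 activation was read by luminogenic substrate cleavage after 16 hour treatment of SK-N-SH cells. Signal was scaled between DMSO and 10 uM staurosporine, and concentration-response data were fitted with the Hill equation for AC50.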

Assay [4] can be described thus: Cellular Toxicity (caspase-3) H-4-II-E (AID 663).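 Note: 0% = DMSO basal and 100% = 100 µM tamoxifen.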 The note with it: Potency: caspase-3 activation. The essentials:
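H-4-II-E rat hepatoma, 1500 cells/well, 5 hr settle at 37 °C; compound 16 hr, 37 °C, complete medium; Caspase-Glo 3/7, 20 min RT; luminescence. DMSO = 0%, 100 uM tamoxifen = 100%; Hill-equation AC50.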

Assay [5] is described as follows: Cell Viability - LYMP2-001 (AID 921).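 Note: 0% = DMSO only and full inhibition = tetraoctylammonium bromide control wells; nearly all actives have a fitted effect of over 70% in size.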 The essentials: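 qHTS, 1536-well; lymphoblastoid cells, 24 hr compound, 37 C; ATP by CellTiter-Glo, 30 min RT; luminescence; Hill-fit AC50.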
A short description of assay [6]: MultiTox-Fluor Cytotoxicity Assay - LYMP1-001 - Live Cells (AID 947).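 Note: 0% = DMSO only and full inhibition = tetraoctylammonium bromide control.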
The nature of assay [7]: Cell Viability - LYMP1-003 - Assay at 24 hr (AID 963).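 Note: plate controls were DMSO only for no effect and tetraoctylammonium bromide positive control for full effect.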 The essentials:
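Concentration-response qHTS: ATP loss measured by CellTiter-Glo luminescence after 24 h compound exposure at 37 C. Cells were LYMP1-003 human lymphoblastoid, 2500 per well. AC50 derived via standard Hill equation modeling.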

A short description of assay [8]: Cell Viability - LYMP2-005 (AID 967).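 Note: plate controls were DMSO only for no effect and 92 µM tetraoctylammonium bromide control for full effect.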 The method, boiled down:
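qHTS viability screen in LYMP2-005 cells: 24 h at 37 C with compound, ATP luminescence via CellTiter-Glo, AC50 from Hill curves.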

Assay [9] in a line: Cell Viability - LYMP2-012 (AID 982).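 Note: cellular ATP by luciferase luminescence where a drop means cytotoxicity; cells exposed to compound for one day before reading; 0% = DMSO only and full loss = 92 µM tetraoctylammonium bromide; nearly all actives have a fitted effect of over 55% in size.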
A short description of assay [10]: qHTS assay for small molecule disruptors of the mitochondrial membrane potential - 1 hr assay (AID 651754; calls by dose curve; note: nearly all actives have a fitted effect of over 35% in size; note: potency is the fitted concentration of half-maximal effect). The essentials:
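Mitochondrial potential in living HepG2 cells after 1 hr compound treatment at 37C was read with Mito-MPS dye added for a further 30 min. Red aggregate and green monomer fluorescence were measured; loss of potential leaves dye as cytoplasmic monomers.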
(In general: qHTS replaces the single test concentration by a dilution series.)

Assay [11] can be described thus: qHTS assay for small molecule agonists of the antioxidant response element (ARE) signaling pathway measured by Nrf2-dependant transcriptional activity (AID 720636; active = well fitted curve in the direction sought with a large enough effect in the repeat runs; an effect the other way counts as inactive or inconclusive;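 note: HepG2 cells with an ARE-driven luciferase reporter; % of control where 0% means no effect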). The essentials:
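We exposed ARE-luc HepG2 cells, seeded in assay medium with 1% dialyzed FBS and allowed 6 hr to adhere, to test compounds overnight (16 hr, 37 C) before measuring luciferase with ONE-Glo.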

Assay [12] in a line: qHTS assay for small molecule antagonists of the retinoid-related orphan receptor gamma (ROR-gamma) signaling pathway - cell viability counter screen (AID 720652; active = well fitted curve in the direction sought with a large enough effect in the repeat runs; an effect the other way counts as inactive or inconclusive;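 note: compound exposure lasted 16 hr before ATP read; % is set by controls: 0 for no effect and ±100 for the full control effect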). The method, boiled down: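 Cytotoxicity counter screen: intracellular ATP (CellTiter-Glo luminescence) measured in the doxycycline-induced CHO RORE-luciferase reporter line after 16 hr compound exposure at 37 C, 5% CO2.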

Assay [13] has as its target Nuclear receptor subfamily 1 group I member 2 (Rattus norvegicus) (UniProt Q9R1A7). In words: qHTS assay for small molecule activators of the rat pregnane X receptor (rPXR) signaling pathway (AID 651751; call rule not given here; note: 0% is about no effect). The note with it: rPXR reporter cells, luciferase (One-Glo), 24 h.
Assay [14] is described as follows: Cell Viability - LYMP1-003 - Assay at 40 hr (AID 964). Note: % is set by controls: 0 for no effect and ±100 for the full control effect; nearly all actives have a fitted effect of over 60% in size. The essentials: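 Viability is taken as cellular ATP, read by CellTiter-Glo luminescence after 40 h of compound exposure at 37 C. Cells: human lymphoblastoid line LYMP1-003 at 2500/well; AC50 values derived by Hill-equation fitting of concentration-response data.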
Assay [15] is described as follows: Cell Viability - LYMP2-022 (AID 987).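 Note: 0% = DMSO alone and full effect = tetraoctylammonium bromide at 92 µM; nearly all actives have a fitted effect of over 55% in size.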 The method, boiled down:
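Cytotoxicity read as decreased cellular ATP (CellTiter-Glo luminescence, 30 min room temperature) after 24 hours compound exposure of 2500 lymphoblastoid LYMP2-022 cells/well at 37 C. Concentration-response data fitted with standard Hill equation for AC50.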

Assay [16] addresses 3',5'-cyclic-AMP phosphodiesterase 4B (Homo sapiens) (UniProt Q07343). In words: qHTS Assay for Inhibitors of PDE-IV (AID 607; active = well fitted activation curve with a large enough effect in the main read-out, with a control signal flat, not every such curve was filed as active; note: % of control where 0% means no effect). The method, boiled down: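 HEK293 ACTOne cells with CNG channel (1000/well), endogenous PDE4; membrane potential dye, compounds up to 22.9 uM final. Fluorescence Ex 535/Em 590; RO 20-1724 (100 uM final) as reference.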

Where “and” joins values, the source holds several entries; their conditions need not be identical. Equal values may be shown once. A number with no mark means an inactive call. Results filed as inconclusive are left out. Calls of active or inactive are those of the source. Unless noted, calls come from the whole dose curve; as a rule, active = well fitted curve in the direction sought with a large enough effect; inconclusive = small, poorly fitted or top-dose-only effect, or another doubt; inactive = no such curve, though single readings can be large; an effect the other way counts as inactive or inconclusive.

Nuclear receptor subfamily 1 group I member 2 (Rattus norvegicus), sequence (Q9R1A7 whole entry, looked up): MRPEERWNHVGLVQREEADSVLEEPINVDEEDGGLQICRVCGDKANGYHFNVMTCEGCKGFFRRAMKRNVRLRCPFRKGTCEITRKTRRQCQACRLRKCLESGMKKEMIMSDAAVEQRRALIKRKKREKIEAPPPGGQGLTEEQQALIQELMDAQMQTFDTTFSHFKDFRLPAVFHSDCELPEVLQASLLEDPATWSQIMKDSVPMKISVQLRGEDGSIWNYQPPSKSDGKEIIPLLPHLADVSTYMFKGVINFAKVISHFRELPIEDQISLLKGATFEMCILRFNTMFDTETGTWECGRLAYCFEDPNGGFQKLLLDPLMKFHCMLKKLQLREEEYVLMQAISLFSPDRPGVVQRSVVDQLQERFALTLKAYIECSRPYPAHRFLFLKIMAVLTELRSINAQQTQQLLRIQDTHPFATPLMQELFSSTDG
3',5'-cyclic-AMP phosphodiesterase 4B (Homo sapiens), sequence (Q07343 whole entry, looked up): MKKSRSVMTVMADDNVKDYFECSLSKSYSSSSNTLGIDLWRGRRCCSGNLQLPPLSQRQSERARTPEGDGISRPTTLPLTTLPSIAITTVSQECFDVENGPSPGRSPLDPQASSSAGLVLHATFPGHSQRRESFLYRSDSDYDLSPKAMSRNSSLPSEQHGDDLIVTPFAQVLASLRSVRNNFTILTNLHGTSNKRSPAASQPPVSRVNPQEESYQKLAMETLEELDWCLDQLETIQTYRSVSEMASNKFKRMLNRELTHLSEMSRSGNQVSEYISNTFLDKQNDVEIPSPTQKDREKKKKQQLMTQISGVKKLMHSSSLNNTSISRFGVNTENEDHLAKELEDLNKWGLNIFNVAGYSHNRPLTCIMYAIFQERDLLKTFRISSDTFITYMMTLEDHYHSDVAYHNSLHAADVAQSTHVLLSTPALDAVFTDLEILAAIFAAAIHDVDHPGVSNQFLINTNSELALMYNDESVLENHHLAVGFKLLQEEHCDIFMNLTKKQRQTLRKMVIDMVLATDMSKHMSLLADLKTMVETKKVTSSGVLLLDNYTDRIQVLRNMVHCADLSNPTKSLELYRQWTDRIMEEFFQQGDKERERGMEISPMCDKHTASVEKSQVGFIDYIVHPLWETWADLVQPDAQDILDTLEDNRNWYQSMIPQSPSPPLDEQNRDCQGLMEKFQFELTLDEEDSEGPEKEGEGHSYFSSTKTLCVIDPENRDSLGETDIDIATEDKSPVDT

Regarding `C=C(Cl)CSC(=S)N(CC)CC`, the Potency result in assay [1], in [2], in [3], in [4], in assay [5] and in assay [8] was “inactive” in each case. The Potency entry in [9], in assay [10], in [11] and in assay [12] was “inactive” in each case. In addition, the molecule was called inactive in [6] and in assay [7]. Moreover, the max response in assay [13] is 1.65%.

As to `Cc1ccc2c(C)cccc2c1`, the Potency entry in assay [1], in assay [2], in assay [3], in assay [4], in assay [5] and in assay [14] was “inactive” each time. Also, the Potency entry in assay [8], in assay [9], in [15], in assay [10], in [11] and in assay [12] was “inactive” each time. For the same molecule, the molecule was called inactive in assay [7]. Further, the max response in assay [13] was -3.71%.

Take `Oc1cccc(Cl)c1Cl`: the Potency entry in [1], in assay [2], in assay [3], in assay [4], in assay [5] and in assay [14] was “inactive” throughout. The Potency result in [8], in assay [9], in [15], in assay [10], in [11] and in assay [12] was “inactive” in each case. Besides, the molecule was called inactive in assay [6] and in assay [7]. Moreover, the max response in [13] was -2.09%.

For the molecule `N#CCBr`, the Potency result in assay [1], in assay [2], in assay [3], in assay [4], in assay [5] and in [14] was “inactive” throughout. Moreover, the Potency result in [8], in assay [9], in assay [15], in assay [10] and in assay [11] was “inactive” each time. Also, the result in assay [6] and in assay [7] was inactive. In assay [13], the max response was -1.93%.

For `C=CC(=O)OCC(CC)CCCC` (configuration not stated), the Potency result in [1], in [2], in assay [3], in assay [4], in assay [5] and in [14] was “inactive” in each case. For the same molecule, the Potency entry in [8], in assay [9], in assay [15], in [10], in assay [11] and in [12] was “inactive” in each case. Also, the call in assay [6] and in [7] was inactive. Moreover, the max response in assay [13] is -2.19% and -0.52%.

`CC[C@]1(OC(=O)CN)C(=O)OCc2c1cc1n(c2=O)Cc2cc3ccccc3nc2-1`: the call in assay [16] was inactive.

Consider `COc1ccc(C=O)cc1`, for which the Potency result in assay [1], in assay [2], in assay [3], in assay [4], in assay [5] and in assay [14] was “inactive” throughout. Moreover, the Potency entry in [8], in assay [9], in assay [15], in [11] and in assay [12] was “inactive” throughout. The molecule was called inactive in [6] and in [7]. The max response in assay [13] was 2.55%.

Consider `COc1cc(-c2ccc(N)c(OC)c2)ccc1N`, for which the Potency result in [1], in [2], in assay [3], in assay [4], in assay [5] and in assay [14] was “inactive” throughout. Further, the Potency result in assay [8], in assay [9], in [15] and in assay [11] was “inactive” throughout. In addition, the result in [6] and in assay [7] was inactive. Besides, the Potency in assay [10] is 37.6 µM (active). Besides, the max response in assay [13] is 3.75% and 3.76% and 11%.

With `Cc1cccc(N)c1C`, the Potency result in [1], in [2], in assay [3], in assay [4], in [5] and in [8] was “inactive” throughout. The Potency entry in [15], in [10], in assay [11] and in [12] was “inactive” in each case. In addition, the molecule was called inactive in assay [6] and in [7]. Besides, the max response in assay [13] was -0.698%.

Consider `O=[N+]([O-])c1ccc2c3c(cccc13)CC2`, for which the Potency result in [1], in assay [3], in assay [4], in [5], in assay [14] and in [8] was “inactive” in each case. Moreover, the Potency result in assay [9], in [15], in assay [11] and in assay [12] was “inactive” throughout. For the same molecule, the molecule was called inactive in assay [7]. Besides, the Potency in [10] is 37.6 µM (active).

For the molecule `O=[N+]([O-])c1ccc(O)c([N+](=O)[O-])c1`, the Potency result in assay [2], in assay [4], in [5], in assay [14], in assay [8] and in assay [9] was “inactive” each time. Also, the Potency entry in assay [15], in [11] and in [12] was “inactive” each time. For the same molecule, the molecule was classed as inactive in assay [6] and in assay [7]. Besides, in assay [10], the Potency was 21.1 µM (active).
